High-throughput results: PubChem BioAssay, National Center for Advancing Translational Sciences (NCATS)
Shiga toxin inh: A qHTS for Small Molecule Inhibitors of Shiga Toxin; Vero cells, Shiga toxin protein synthesis inhibition reporter; inhibition, % at 38.7 µM; 290,000 compounds, 9.2% hits; AID 2315, 2010; in the data active = inhibition mostly above about 28%, no sharp cut-off; inactive = mostly below about 43%; also: 0% is about no effect
NS1 inh: qHTS Assay for Inhibitors of Influenza NS1 Protein Function. 270,000 compounds, 0.4% hits. Potency, µM (top dose mostly 46.1 µM), for inactives: at the top dose activity, positive = more growth; also: potency is read from the fitted curve at half-maximal effect; actives are rising curves; nearly all actives have a fitted effect of over 50% in size
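Compounds were scored for reversing the slow growth caused by influenza A NS1 in S. cerevisiae, measured by optical density at 600 nm. Assay medium contained 2% galactose at pH 6.0; NS1-free yeast of the same strain were the positive control.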
SARS PLpro yeast: qHTS of Yeast-based Assay for SARS-CoV PLP; S. cerevisiae expressing SARS-CoV PLpro, growth rescue; Potency, µM (series often up to 32.9 µM), for the others: top-dose activity, positive = growth rescue, actives largely listed as activators; 330,000 compounds, 0.19% hits; also: potency is read from the fitted curve at half-maximal effect; 0% is about no effect; nearly all actives have a fitted effect of over 55% in size
CHX counter: Cycloheximide Counterscreen for Small Molecule Inhibitors of Shiga Toxin. cell reporter, cycloheximide protein synthesis inhibition counterscreen. max response, %. 300,000 compounds, 12% hits; in the data active = max response mostly above about 13%, no sharp cut-off; inactive = mostly below about 14%; also: read at 38.3 µM for the half of the compounds with a filed dose; 0% is about no effect
Numbers without * were called inactive; ? = inconclusive; . = no result shown; + = active, no number; [ ] = another dose, or the depositor's remark. Sampled rows, rich in hits. Any-hit rate of the full collection: about 12%. Unless noted, calls follow the shape of the full dose curve.

SMILES | Shiga toxin inh | NS1 inh | SARS PLpro yeast | CHX counter
Cc1ccc(/C=N/Nc2ncc(Cl)cc2Cl)s1 | 44.0 | -149.7% | 0.1% | 34.1*
CCOC(=O)c1sc(NC(=O)C(C)(C)C)cc1C | + | -22.1% | -18.8% | 27.6*
COc1nc(NCc2ccco2)nc(N2CCC(C)CC2)n1 | 15.8 | -21.3% | 16.9% | -2.6
NC(=O)COC(=O)c1sc2ccccc2c1Cl | 12.5 | . | -1.5% | 12.3
Oc1c(Br)cccc1/C=N/c1ncn[nH]1 | -13.4 | 5.5% | 0.5% | -4.6
CCCCC(C)/C=C(C)/C=C(\C)C(=O)NC1=CC(O)(/C=C/C=C/C=C/C(=O)NC2=C(O)CCC2=O)C2OC2C1=O (configuration not stated) | -4.0 | . | . | -5.7
CCc1ccc(C(=O)Nc2nc(C)cs2)s1 | 35.6* | -1.1% | 1.3% | 40.8*
COc1ccc(N2CCN(CCN3C(=O)c4ccccc4C3=O)CC2)cc1 | 1.4 | 3.2% | -2.5% | -4.4
Cc1ccc(O)c(C(=O)CC(=O)c2ccc(Cl)cc2)c1 | 96.4* | -99.0% | -4.9% | 38.3*
COc1ccccc1N1CCN(C(=O)c2coc(=O)c(Br)c2)CC1 | 81.2* | 2.8% | 0.0% | 40.0*
CNC(=O)C(=O)N1CCC2(CC1)OCCN2S(=O)(=O)c1ccc(C)cc1 | . | . | 7.8% | .
O=C(Nc1ccc2c(c1)OCO2)c1ccc(COc2ccc3c(c2)CCC3)o1 | 44.6* | 0.9% | -14.9% | 43.0*
CCn1ncc(Br)c1C(=O)Nc1cc(C(=O)OC)ccc1C(=O)OC | 37.4* | -5.6% | 0.2% | 14.6*
N#C/C(=C\c1cccc(OCC(=O)O)c1)c1nc2ccccc2[nH]1 | 36.4 | 6.2% | 3.0% | 24.9*
O=C(Nc1ccc(NS(=O)(=O)c2ccccc2)cc1)c1ccccc1Cl | . | . | -0.9% | .
O=C(COC(=O)Cc1ccsc1)Nc1ccc(Cl)cc1F | . | . | -25.1% | .
CCn1cnc2cc(NC(=O)c3ccc(C)cc3)ccc21 | 49.4* | -5.0% | -6.2% | 44.4*
CCOc1cccc2cc(C(=O)N3CCc4ccccc4C3)c(=O)oc12 | -4.2 | -9.6%[9.22 µM] | 0.1% | 0.8
CCN(CC)S(=O)(=O)c1cccc(C(=O)NCC2CCCCC2)c1 | 13.3 | -6.6% | -1.4% | -3.9
CCCc1nn(C)c(C(=O)Nc2ccc(C)c(C)c2)c1Cl | 92.4* | 5.5% | 13.9% | 31.6*
O=C(NC1CCCCCC1)C(=S)NCCc1ccccc1 | -7.4 | 1.2% | 0.5% | 7.9
COc1ccc(NCc2ccc3c(c2)OCO3)cc1Cl | 43.4* | -54.5% | -10.1% | 21.8*
O=C(OCC(=O)N1CCCCC1)c1cc(=O)[nH]c2ccccc12 | . | . | 5.0% | .
C/C(=N\NC(=O)c1cc(Br)ccc1O)c1ccccn1 | 40.6* | -37.5% | 4.8% | 27.7*
CCN(CC)c1ccc(C(=O)n2cnc3ccccc32)cc1 | 68.4 | -15.3% | -1.8% | 25.1*
SMILES | Shiga toxin inh | NS1 inh | SARS PLpro yeast | CHX counter
Cc1cc(C2(c3cc(C)c(O)c(C(=O)O)c3)OS(=O)(=O)c3ccccc32)cc(C(=O)O)c1O | . | -5.6% | . | .
COc1ccc2c(=O)c(C(=O)NCc3ccccc3)c[nH]c2c1 | 14.6 | 5.9% | 3.0% | 7.1
Cn1cccc1/C=C(\C#N)c1ccccc1 | 23.1 | . | -0.9% | 8.8
Brc1ccc(/C=C/C=N/Nc2nc3ccccc3s2)cc1 | 49.1* | ? | -10.1% | 18.8
Cn1c(C(=O)N2CCC(C(=O)NCc3ccccc3)CC2)cc2sccc21 | 2.3 | -7.1% | -4.4% | -10.6
Cn1c(-c2cccc(Br)c2)cnc1NCc1ccccc1O | 1.6 | -11.7% | -0.6% | 2.5
CC(=O)Nc1ccc(S(=O)(=O)Nc2ccc(S(=O)(=O)Nc3nc(C)cc(C)n3)cc2)cc1 | -5.0 | 0.8% | 3.3% | -5.1
O=C(Nc1ccon1)c1ccc(N2CCCCC2)c([N+](=O)[O-])c1 | 99.0* | . | 0.9% | 45.5*
COc1cc(C(=O)Oc2ccccc2/C=N/NC(=O)c2ccc(Cl)cc2Cl)cc(OC)c1OC | 25.7* | 3.7% | -2.8% | 23.1*
C/C(=N\NC(=O)c1nn(C)c(C)c1Br)c1ccc(NC(=O)c2ccc(C)s2)cc1 | 64.5* | 0.1% | -1.5% | 45.1*
C/C(=C\C(=O)c1ccccc1)NCc1ccc(F)cc1 | 109.8* | -3.9% | -1.3% | 59.6*
CS(=O)(=O)c1ccc(/C=N\NC(N)=S)cc1 | . | -3.8% | . | .
COc1cccc(-c2cc(C(=O)Nc3ccc4c(c3)OCCO4)c3ccccc3n2)c1 | 21.4 | 12.5% | 5.0% | 22.1*
Cc1ccc(/C=N/NC(=O)c2csc(C)c2)o1 | + | 3.5% | -22.5% | 22.8*
Cn1c(=O)n(CCOc2ccc([N+](=O)[O-])cc2)c2ccccc21 | 67.5* | -5.2% | 0.1% | 26.2*
COc1ccc(C(=O)C2CCCN(Cc3cccn3-c3ccc(Cl)cn3)C2)c(OC)c1 (configuration not stated) | 17.3 | -5.6% | -2.7% | -3.8
CC(=O)Nc1cccc(-c2csc(Nc3cc(C)ccn3)n2)c1 | 126.6* | -15.3% | -23.0% | 41.4*
O=C(NNC(=O)c1ccccc1O)c1cccc(Br)c1 | 51.4* | -32.0% | 0.0% | 25.4*
CCOc1ccc(NC(=O)c2ccc(N3CC4CC(C3)c3cccc(=O)n3C4)c(NC(=O)c3cccnc3)c2)cc1 (configuration not stated) | -2.2 | -10.3% | 2.3% | -3.9
O=C(c1ccc(Cl)cc1)N1CCc2ccccc21 | 46.0 | -40.7% | 1.4% | 32.8*
COc1cccc(NC(=O)NCc2ccccn2)c1 | 30.2* | 3.0% | -4.1% | 16.6*
O=C(O)c1cc(NC(=O)c2ccc3c(c2)C(=O)N(Cc2cccnc2)C3=O)cc(C(=O)O)c1 | -10.5 | -3.5% | -3.7% | 0.6
COc1cccc(OCCN2CCN(c3ncnc4c3cnn4-c3ccccc3)CC2)c1 | 31.3 | -13.4% | 0.6% | 17.9*
Cc1ccc(NC(=O)C2CCCN(c3ncccn3)C2)c(C)c1 (configuration not stated) | 49.0* | 2.1% | -0.4% | 33.2*
CC1CCC2(CC1)NC(=O)N(CC(=O)N1CCN(S(=O)(=O)c3ccccc3)CC1)C2=O (configuration not stated) | -9.5 | -3.5% | 2.1% | -4.0
CC(=O)NC(C)C(=O)OCC(=O)c1ccc(-c2ccccc2)cc1 (configuration not stated) | 49.1* | . | 1.3% | 16.1*
Clc1ccc(-c2cn3cc(Br)ccc3n2)cc1Cl | 102.9* | -7.3% | 13.5% | 51.5*
CCCCNC(=S)NNC(=O)c1cc(C2CC2)nc2ccccc12 | -8.6 | -5.4% | 4.7% | -2.3
CC(C)NC(=O)NNC(=O)c1cc(COc2cc(Cl)cc(Cl)c2)on1 | 3.6 | 0.0% | -5.2% | -2.9
COc1ccc(OC)c(C2SCCN2S(=O)(=O)c2cccc(C(F)(F)F)c2)c1 (configuration not stated) | -7.4 | 2.4% | -5.4% | -3.2
